Calls of active or inactive are those of the source. The calls were made as follows: active = hit-call score of the fitted dose curve at least 0.9, where 1 is the maximum; inactive = score below 0.9.
Columns and labels:
[1] = read-out: Macrophage colony-stimulating factor (MCSF), CSF1 (gene 1435); assay: BSK_hDFCGF_MCSF: BioMAP Diversity Plus: hDFCGF Assay for Macrophage colony-stimulating factor (MCSF) Biomarker Activity (AID 2283060); settings: primary human foreskin fibroblasts; actives raise or lower the signal
Summary of the method: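 M-CSF levels, determined by ELISA, are taken at 24 h after dosing human skin fibroblasts. Responses in either direction are fitted with DMSO serving as the baseline.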

[2] = BSK_hDFCGF_SRB: Viability Assessment in the BioMAP Diversity Plus: hDFCGF Assay (AID 2283061); settings: primary human foreskin fibroblasts;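 also: cells exposed to compound for 24 h before the read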
Summary of the method: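 Cells were dosed with test chemical, cultured 24 h, fixed with 10% TCA, then stained with 0.1% SRB and read at 560 nm. The fibroblasts were human foreskin primary cells, and DMSO served as baseline.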

[3] = read-out: Monokine induced gamma interferon (MIG), CXCL9 (gene 4283); assay: BSK_hDFCGF_MIG: BioMAP Diversity Plus: hDFCGF Assay for Monokine induced gamma interferon (MIG) Biomarker Activity (AID 2283063); settings: primary human foreskin fibroblasts; actives raise or lower the signal
Summary of the method: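 MIG signal, determined by ELISA, reflects 24 h chemical exposure of human skin primary fibroblasts. DMSO serves as negative control and baseline.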

[4] = read-out: Matrix Metallopeptidase 1 (MMP1), MMP1 (gene 4312); assay: BSK_hDFCGF_MMP1: BioMAP Diversity Plus: hDFCGF Assay for Matrix Metallopeptidase 1 (MMP1) Biomarker Activity (AID 2283064); settings: primary human foreskin fibroblasts; actives raise or lower the signal
Summary of the method: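 hDFCGF primary fibroblasts (human foreskin); chemical added; 24 h; MMP1 by ELISA; bidirectional fit vs DMSO.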

[5] = read-out: Plasminogen activator inhibitor-1 (PAI1), SERPINE1 (gene 5054); assay: BSK_hDFCGF_PAI1: BioMAP Diversity Plus: hDFCGF Assay for Plasminogen activator inhibitor-1 (PAI1) Biomarker Activity (AID 2283066); settings: primary human foreskin fibroblasts; actives raise or lower the signal
Summary of the method: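 Human foreskin fibroblast primary cells, 24 h chemical exposure; PAI-1 measured by ELISA. Bidirectional fitting relative to DMSO; parallel cultures stained with SRB for total protein to flag overt cytotoxicity.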

[6] = read-out: Intercellular Adhesion Molecule 1 (ICAM1), ICAM1 (gene 3383); assay: BSK_KF3CT_ICAM1: BioMAP Diversity Plus: KF3CT Assay for Intercellular Adhesion Molecule 1 (ICAM1) Biomarker Activity (AID 2283067); settings: primary human keratinocytes with fibroblasts; actives raise or lower the signal
Summary of the method: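 Dose the keratinocyte/fibroblast co-culture, wait 24 h, measure ICAM-1 by ELISA, then fit increases or decreases against DMSO. Cytotoxicity is checked in parallel cultures by SRB total-protein staining.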

[7] = read-out: Interferon-gamma inducible Protein 10 (IP10), CXCL10 (gene 3627); assay: BSK_KF3CT_IP10: BioMAP Diversity Plus: KF3CT Assay for Interferon-gamma inducible Protein 10 (IP10) Biomarker Activity (AID 2283068); settings: primary human keratinocytes with fibroblasts; actives raise or lower the signal
Summary of the method: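 In a primary skin co-culture of keratinocytes and fibroblasts, IP-10 is quantified by ELISA at 24 h after dosing. SRB staining of parallel wells monitors overt toxicity. Curves are fitted both directions against DMSO.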

[8] = read-out: Interleukin-1 alpha (IL1a), IL1A (gene 3552); assay: BSK_KF3CT_IL1a: BioMAP Diversity Plus: KF3CT Assay for Interleukin-1 alpha (IL1a) Biomarker Activity (AID 2283070); settings: primary human keratinocytes with fibroblasts; actives raise or lower the signal
Summary of the method: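 Chemicals were dosed onto co-cultured human keratinocytes and foreskin fibroblasts, IL-1a was quantified by ELISA at 24 h, and activity was fitted in both directions relative to DMSO controls.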

[9] = read-out: TIMP metallopeptidase inhibitor 2 (TIMP2), TIMP2 (gene 7077); assay: BSK_KF3CT_TIMP2: BioMAP Diversity Plus: KF3CT Assay for TIMP metallopeptidase inhibitor 2 (TIMP2) Biomarker Activity (AID 2283071); settings: primary human keratinocytes with fibroblasts; actives raise or lower the signal
Summary of the method: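 Co-culture of human primary keratinocytes and foreskin fibroblasts, measured 24 h after chemical dosing. TIMP-2 quantified by ELISA and fitted in both directions relative to DMSO. Cytotoxicity checked in parallel cultures by SRB total-protein staining.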

[10] = read-out: Transforming growth factor beta 1 (TGFb1), TGFB1 (gene 7040); assay: BSK_KF3CT_TGFb1: BioMAP Diversity Plus: KF3CT Assay for Transforming growth factor beta 1 (TGFb1) Biomarker Activity (AID 2283072); settings: primary human keratinocytes with fibroblasts; actives raise or lower the signal
Summary of the method: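 Human keratinocyte/foreskin fibroblast co-culture; TGF-b1 measured by ELISA 24 h after dosing, fitted bidirectionally versus DMSO. Cytotoxicity checked in parallel cultures by total protein (SRB staining, 560 nm).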

[11] = read-out: C-C motif chemokine 2 (Homo sapiens) (UniProt P13500); assay: BSK_KF3CT_MCP1: BioMAP Diversity Plus: KF3CT Assay for Monocyte Chemoattractant Protein 1 (MCP1/CCL2) Biomarker Activity (AID 2283073); settings: primary human keratinocytes with fibroblasts; actives raise or lower the signal
Summary of the method: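 Keratinocytes and foreskin fibroblasts were co-cultured, dosed with chemical, and sampled 24 h later. MCP-1 was quantified by ELISA, and the endpoint was analyzed with bidirectional fitting using DMSO as negative control.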

[12] = read-out: Matrix Metallopeptidase 9 (MMP9), MMP9 (gene 4318); assay: BSK_KF3CT_MMP9: BioMAP Diversity Plus: KF3CT Assay for Matrix Metallopeptidase 9 (MMP9) Biomarker Activity (AID 2283074); settings: primary human keratinocytes with fibroblasts; actives raise or lower the signal
Summary of the method: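 Human keratinocyte/foreskin fibroblast co-culture; compound added; 24 h; MMP-9 by ELISA; bidirectional fit vs DMSO baseline.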

[13] = read-out: urokinase plasminogen activator (uPA), PLAU (gene 5328); assay: BSK_KF3CT_uPA: BioMAP Diversity Plus: KF3CT Assay for urokinase plasminogen activator (uPA) Biomarker Activity (AID 2283075); settings: primary human keratinocytes with fibroblasts; actives raise or lower the signal
Summary of the method: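 ELISA readout of uPA, analyzed for signal gain or loss relative to DMSO, from a human primary keratinocyte–foreskin fibroblast co-culture measured 24 h after chemical treatment.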

CD40, CD40 (gene 958) = assay: BSK_LPS_CD40: BioMAP Diversity Plus: LPS Assay for CD40 Biomarker Activity (AID 2283076); settings: primary human HUVEC with PBMC; actives raise or lower the signal
Summary of the method: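 CD40 signal, measured by ELISA, is fitted in both directions relative to DMSO vehicle. The system is an LPS-driven human vascular primary co-culture of endothelial cells and PBMC, sampled 24 h after compound addition.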

[14] = read-out: E-selectin (Homo sapiens) (UniProt P16581); assay: BSK_LPS_Eselectin: BioMAP Diversity Plus: LPS Assay for Eselectin Biomarker Activity (AID 2283077); settings: primary human HUVEC with PBMC; actives raise or lower the signal
Summary of the method: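 Signal of E-selectin, detected by ELISA, served as the endpoint; cells were umbilical vein endothelium with PBMC, read 24 h after treatment. DMSO defined baseline, and both increases and decreases were fitted.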

[15] = read-out: Interleukin-8 (IL8), CXCL8 (gene 3576); assay: BSK_LPS_IL8: BioMAP Diversity Plus: LPS Assay for Interleukin-8 (IL8) Biomarker Activity (AID 2283078); settings: primary human HUVEC with PBMC; actives raise or lower the signal
Summary of the method: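 Endothelial cells and PBMC from human donors are co-cultured, treated with chemicals and LPS, then assayed for IL-8 by ELISA after 24 h. Parallel SRB staining (0.1% SRB after 10% TCA fixation, 560 nm) flags cytotoxicity.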

[16] = BSK_LPS_SRB: Viability Assessment in the BioMAP Diversity Plus: LPS Assay (AID 2283079); settings: primary human HUVEC with PBMC;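 also: total protein by sulforhodamine B absorbance as a cytotoxicity measure; measured one day after compound addition; fitted in both directions against DMSO so loss or gain of signal counts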
Summary of the method: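 Overt cytotoxicity was gauged by sulforhodamine B total-protein staining in a primary human vascular endothelial and mononuclear cell co-culture 24 h post-dosing. Activity was fitted in both directions relative to DMSO.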

[17] = read-out: TIMP metallopeptidase inhibitor 1 (TIMP1), TIMP1 (gene 7076); assay: BSK_hDFCGF_TIMP1: BioMAP Diversity Plus: hDFCGF Assay for TIMP metallopeptidase inhibitor 1 (TIMP1) Biomarker Activity (AID 2283062); settings: primary human foreskin fibroblasts; actives raise or lower the signal
Summary of the method: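 Fibroblasts from human foreskin are treated with test chemical and harvested at 24 h. TIMP-1 is quantified by ELISA, and gain or loss of signal is scored against DMSO.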

[18] = read-out: Vascular cell adhesion molecule 1 (VCAM1), VCAM1 (gene 7412); assay: BSK_hDFCGF_VCAM1: BioMAP Diversity Plus: hDFCGF Assay for Vascular cell adhesion molecule 1 (VCAM1) Biomarker Activity (AID 2283065); settings: primary human foreskin fibroblasts; actives raise or lower the signal
Summary of the method: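 Cells are dosed, cultured for 24 h, then VCAM-1 is quantified by ELISA; signal increases and decreases are both fitted relative to DMSO.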

[19] = BSK_KF3CT_SRB: Viability Assessment in the BioMAP Diversity Plus: KF3CT Assay (AID 2283069); settings: primary human keratinocytes with fibroblasts;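 also: fitted for both signal gain and loss against DMSO baseline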
Summary of the method: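 Keratinocytes co-cultured with foreskin fibroblasts (human primary); chemical added, 24 h; fix 10% TCA, stain 0.1% SRB, A560. Bidirectional fit vs DMSO.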

Measured: outcome

Sequence of E-selectin (Homo sapiens) (P16581 whole entry, looked up): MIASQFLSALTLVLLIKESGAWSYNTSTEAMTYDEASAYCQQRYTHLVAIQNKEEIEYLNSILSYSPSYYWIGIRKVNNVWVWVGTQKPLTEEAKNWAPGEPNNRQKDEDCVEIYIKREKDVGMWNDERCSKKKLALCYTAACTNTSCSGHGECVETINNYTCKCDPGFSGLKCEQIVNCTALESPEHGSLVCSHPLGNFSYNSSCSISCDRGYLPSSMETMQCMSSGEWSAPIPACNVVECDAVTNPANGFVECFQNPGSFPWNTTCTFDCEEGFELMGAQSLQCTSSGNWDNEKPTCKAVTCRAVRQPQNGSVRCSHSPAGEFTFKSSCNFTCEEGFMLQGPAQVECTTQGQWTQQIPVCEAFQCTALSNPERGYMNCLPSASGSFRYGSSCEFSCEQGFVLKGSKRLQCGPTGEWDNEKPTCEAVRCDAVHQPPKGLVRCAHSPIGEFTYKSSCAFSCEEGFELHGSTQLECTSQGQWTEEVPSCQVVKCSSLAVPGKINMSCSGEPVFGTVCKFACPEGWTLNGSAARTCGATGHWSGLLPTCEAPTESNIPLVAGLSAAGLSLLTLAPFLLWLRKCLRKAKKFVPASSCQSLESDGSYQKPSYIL

Nc1nc(N)c2nc(CNc3ccc(C(=O)N[C@@H](CCC(=O)O)C(=O)O)cc3)cnc2n1
inactive: [1] | [2] | [3] | [4] | [5] | [6] | [7] | [8] | [9] | [10] | [11] | [12] | [13] | CD40, CD40 (gene 958) | [14] | [15] | [16]

CNC(=O)[C@H]1O[C@@H](n2cnc3c(NCc4cc(Cl)ccc4OCc4cc(C)no4)ncnc32)[C@H](O)[C@@H]1N
inactive: [1] | [2] | [3] | [4] | [5] | [6] | [7] | [8] | [9] | [10] | [11] | [12] | [13] | CD40, CD40 (gene 958) | [14] | [15] | [16]

CCCCCCC(=O)OCC
inactive: [1] | [17] | [3] | [18] | [5] | [6] | [7] | [19] | [8] | [9] | [10] | [11] | [12] | [13] | CD40, CD40 (gene 958) | [14] | [15] | [16]

CC1(C)CC(N=C=O)CC(C)(CN=C=O)C1 (configuration not stated)
inactive: [1] | [2] | [3] | [5] | [6] | [7] | [8] | [10] | [11] | [12] | [13] | CD40, CD40 (gene 958) | [14] | [15] | [16]

Cc1ccc2ncccc2c1
inactive: [1] | [2] | [3] | [18] | [5] | [6] | [7] | [8] | [10] | [11] | [12] | [13] | CD40, CD40 (gene 958) | [14] | [15] | [16]

FC(F)(F)C(F)(F)C(F)(F)C(F)(F)C(F)(F)C(F)(F)CCI
inactive: [1] | [17] | [3] | [4] | [18] | [5] | [6] | [7] | [19] | [8] | [10] | [11] | [12] | [13] | CD40, CD40 (gene 958) | [14] | [15] | [16]

O=[N+]([O-])C(CO)(CO)CO
inactive: [1] | [2] | [3] | [4] | [5] | [6] | [7] | [19] | [8] | [9] | [10] | [11] | [12] | [13] | CD40, CD40 (gene 958) | [14] | [15] | [16]

CC(=O)Oc1ccccc1C(=O)O
inactive: [1] | [17] | [3] | [4] | [5] | [6] | [7] | [19] | [8] | [9] | [10] | [11] | [12] | [13] | CD40, CD40 (gene 958) | [14] | [15] | [16]
